Measured values taken from PubChem BioAssay AID1159580 (chemical genetic matrix, 2015).
In all, about 5,500 compounds went through this assay and about 2,000 (36%) were called active. Not shown: some 18% with an inconclusive outcome. Rule as the data show it: active = normalized growth mostly below about 0.91 (no sharp cut-off); inconclusive = no clear call, values can overlap the other calls; inactive = mostly above about 0.92. The list shows a part of the results.

Test: chemical genetic growth profiling, strain panel (AID 1159580);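 also: tested at 20 µM; growth read once vehicle control cultures reached saturation at 30 °C; 1 = growth at the plate median or of vehicle wells; lower values mean less growth of the strain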
Conditions: S. cerevisiae deletion strains, growth OD

Measured: normalized growth

N#C/C(=C\c1ccccc1Sc1ccc(Cl)cc1)S(=O)(=O)c1ccccn1
active: locus YLR113W, strain HOG1, hits give low values 0.821
inactive: locus YAR019C, strain CDC15, hits give low values 0.972 | locus YBL105C, strain PKC1, hits give low values 0.968 | locus YBR135W, strain CKS1, hits give low values 0.957 | locus YBR136W, strain MEC1, hits give low values 0.966 | locus YBR160W, strain CDC28, hits give low values 0.973 | locus YDL017W, strain CDC7, hits give low values 0.982 | locus YDL028C, strain MPS1, hits give low values 0.971 | locus YDL101C, strain DUN1, hits give low values 0.963 | locus YDL108W, strain KIN28, hits give low values 0.962 | locus YDL132W, strain cdc53, hits give low values 0.959 | locus YDL214C, strain PRR2, hits give low values 0.901 | locus YDR052C, strain DBF4, hits give low values 0.98 | locus YDR054C, strain cdc34, hits give low values 0.969 | locus YDR226W, strain ADK1, hits give low values 0.968 | locus YDR477W, strain SNF1, hits give low values 0.873 | locus YER123W, strain YCK3, hits give low values 0.88 | locus YER133W, strain GLC7, hits give low values 0.909 | locus YFL009W, strain cdc4, hits give low values 0.967 | locus YFL029C, strain CAK1, hits give low values 0.968 | locus YFR003C, strain YPI1, hits give low values 0.97 | locus YFR019W, strain FAB1, hits give low values 0.926 | locus YFR028C, strain CDC14, hits give low values 0.962 | locus YGR040W, strain KSS1, hits give low values 0.871 | locus YGR052W, strain FMP48, hits give low values 0.883 | locus YGR092W, strain DBF2, hits give low values 0.772 | locus YHR030C, strain SLT2, hits give low values 0.858 | locus YHR079C, strain IRE1, hits give low values 0.956 | locus YHR082C, strain KSP1, hits give low values 0.939 | locus YHR205W, strain SCH9, hits give low values 0.872 | locus YIL147C, strain SLN1, hits give low values 0.97 | locus YJL095W, strain BCK1, hits give low values 0.875 | locus YJL128C, strain PBS2, hits give low values 0.925 | locus YJL157C, strain FAR1, hits give low values 0.897 | locus YJR016C, strain ILV3, hits give low values 0.971 | locus YJR066W, strain TOR1 (second series), hits give low values 0.883 | locus YJR066W, strain TOR1, hits give low values 0.938 | locus YKL048C, strain ELM1, hits give low values 0.852 | locus YKL067W, strain YNK1, hits give low values 0.9 | locus YKL101W, strain HSL1, hits give low values 0.875 | locus YKL193C, strain SDS22, hits give low values 0.961 | locus YKL203C, strain TOR2, hits give low values 0.936 | locus YLR133W, strain CKI1, hits give low values 0.889 | locus YLR403W, strain SFP1, hits give low values 0.802 | locus YML070W, strain DAK1, hits give low values 0.886 | locus YMR001C, strain CDC5, hits give low values 0.964 | locus YMR205C, strain PFK2 (second series), hits give low values 0.908 | locus YMR277W, strain FCP1, hits give low values 0.963 | locus YNL006W, strain LST8, hits give low values 0.959 | locus YNL020C, strain ARK1, hits give low values 0.891 | locus YNL161W, strain CBK1, hits give low values 0.968 | locus YNL183C, strain NPR1, hits give low values 0.934 | locus YNL207W, strain RIO2, hits give low values 0.968 | locus YNL222W, strain SSU72, hits give low values 0.959 | locus YNL307C, strain MCK1 (second series), hits give low values 0.877 | locus YOL078W, strain AVO1, hits give low values 0.955 | locus YOL136C, strain PFK27, hits give low values 0.846 | locus YOR061W, strain CKA2, hits give low values 0.851 | locus YOR119C, strain RIO1, hits give low values 0.939 | locus YOR231W, strain MKK1, hits give low values 0.893 | locus YOR329C, strain SCD5, hits give low values 0.969 | locus YPL031C, strain PHO85, hits give low values 0.868 | locus YPL153C, strain RAD53, hits give low values 0.904 | locus YPL204W, strain HRR25, hits give low values 0.83 | locus YPL209C, strain IPL1, hits give low values 0.968 | locus YPL256C, strain CLN2, hits give low values 0.926 | locus YPR025C, strain CCL1, hits give low values 0.961 | locus YPR106W, strain ISR1, hits give low values 0.973 | locus YPR111W, strain DBF20, hits give low values 0.942 | strain NNK1, hits give low values 0.964 | strain TSCII, hits give low values 0.956
